The text below walks through data of paper PMC3218832.

Holding throughout (assay): protein binding microarray; high values mean tight binding
Conditions in all cases: dsDNA, one strand shown

For test [1], the target named is RELARELA (p65 homodimer) (Homo sapiens, UniProt Q04206 1-307).
The target in test [2] is p50p50 homodimer (Homo sapiens, UniProt P19838 7-356).
Test [3] has as its target T1, p52p52 homodimer (Homo sapiens, UniProt Q00653 4-332).
T1 sequence: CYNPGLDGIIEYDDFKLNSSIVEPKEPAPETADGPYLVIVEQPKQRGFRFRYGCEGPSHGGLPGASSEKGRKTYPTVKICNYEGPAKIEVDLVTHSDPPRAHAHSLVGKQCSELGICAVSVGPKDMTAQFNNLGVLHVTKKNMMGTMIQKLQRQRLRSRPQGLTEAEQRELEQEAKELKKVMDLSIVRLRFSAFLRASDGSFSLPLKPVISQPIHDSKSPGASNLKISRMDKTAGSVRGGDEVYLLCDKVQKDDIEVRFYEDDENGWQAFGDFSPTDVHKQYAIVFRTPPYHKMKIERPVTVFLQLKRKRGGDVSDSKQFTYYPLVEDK

In test [4] the target is RELA (p65) subunit of heterodimer;p50 subunit (Homo sapiens;Homo sapiens, UniProt Q04206;P19838 1-307;7-356).
RELA (p65) subunit of heterodimer;p50 subunit, sequence (Q04206 1-307, chain 1 of 2): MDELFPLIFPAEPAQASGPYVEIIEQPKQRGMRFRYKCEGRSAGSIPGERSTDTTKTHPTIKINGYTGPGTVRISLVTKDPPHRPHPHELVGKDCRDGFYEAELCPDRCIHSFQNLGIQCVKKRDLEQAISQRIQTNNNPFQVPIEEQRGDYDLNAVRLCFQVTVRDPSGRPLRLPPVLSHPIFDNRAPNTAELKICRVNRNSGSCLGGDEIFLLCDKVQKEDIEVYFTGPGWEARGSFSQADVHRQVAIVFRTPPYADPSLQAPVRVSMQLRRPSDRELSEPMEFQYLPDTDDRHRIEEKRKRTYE
RELA (p65) subunit of heterodimer;p50 subunit, sequence (P19838 7-356, chain 2 of 2): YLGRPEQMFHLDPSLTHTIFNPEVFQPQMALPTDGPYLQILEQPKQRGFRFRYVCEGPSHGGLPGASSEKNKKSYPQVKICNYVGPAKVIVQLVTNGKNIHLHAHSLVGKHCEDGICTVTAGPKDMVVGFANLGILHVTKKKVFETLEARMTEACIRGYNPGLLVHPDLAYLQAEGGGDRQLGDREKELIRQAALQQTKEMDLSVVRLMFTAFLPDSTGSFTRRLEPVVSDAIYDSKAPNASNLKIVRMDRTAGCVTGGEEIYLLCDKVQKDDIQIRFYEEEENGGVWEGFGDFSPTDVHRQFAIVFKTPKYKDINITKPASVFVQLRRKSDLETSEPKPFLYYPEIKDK
Test [5] concerns the target RELA (p65) subunit of heterodimer;p52 subunit (Homo sapiens;Homo sapiens, UniProt Q04206;Q00653 1-307;4-332).
The target of test [6] is RELB subunit;p50 subunit (Homo sapiens;Homo sapiens, UniProt Q01201;P19838 120-401;7-356).
Test [7] has as its target T2, RELB subunit;p52 subunit (Homo sapiens;Homo sapiens, UniProt Q01201;Q00653 120-401;4-332).
T2 sequence 1: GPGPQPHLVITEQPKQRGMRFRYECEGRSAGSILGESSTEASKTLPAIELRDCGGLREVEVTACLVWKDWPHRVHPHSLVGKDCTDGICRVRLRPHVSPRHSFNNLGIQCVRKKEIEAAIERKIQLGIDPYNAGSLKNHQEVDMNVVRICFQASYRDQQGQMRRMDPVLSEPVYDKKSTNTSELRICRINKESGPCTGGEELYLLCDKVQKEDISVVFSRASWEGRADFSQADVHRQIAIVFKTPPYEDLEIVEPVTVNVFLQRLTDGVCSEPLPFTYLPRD
T2 sequence 2: T1 sequence

Test [8] deals with C-Rel subunit;p50 subunit (Homo sapiens;Homo sapiens, UniProt Q04864;P19838 1-285;7-356).
The target in test [9] is T3, C-Rel subunit;p52 subunit (Homo sapiens;Homo sapiens, UniProt Q04864;Q00653 1-285;4-332).
T3 sequence 1: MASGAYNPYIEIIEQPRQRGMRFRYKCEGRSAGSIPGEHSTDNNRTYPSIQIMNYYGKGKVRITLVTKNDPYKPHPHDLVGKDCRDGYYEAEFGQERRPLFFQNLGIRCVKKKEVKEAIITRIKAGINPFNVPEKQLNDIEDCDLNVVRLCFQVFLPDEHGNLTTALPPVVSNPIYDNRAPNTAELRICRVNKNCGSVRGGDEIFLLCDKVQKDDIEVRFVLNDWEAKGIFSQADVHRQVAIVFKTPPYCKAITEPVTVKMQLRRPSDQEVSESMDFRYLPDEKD
T3 sequence 2: T1 sequence

p50p50 homodimer, sequence (P19838 7-356): as the sequence (P19838 7-356, chain 2 of 2) above
RELARELA (p65 homodimer), sequence (Q04206 1-307): as the sequence (Q04206 1-307, chain 1 of 2) above

As to GGAGTTTTCCT, the binding signal in [1] was 1.88 z-score; in test [2] it was -0.38 z-score; in [3], -0.329 z-score; in test [4], 0.312 z-score; in [5], -0.0971 z-score; in test [6], -0.676 z-score. The figures for the binding signal in test [7], in [8] and in [9] were -0.581 z-score, 0.446 z-score and 0.304 z-score, respectively.

As to GGGATGGCCCC, the binding signal is -0.135 z-score in test [1]; 0.31 z-score in test [2]; 1.6 z-score in [3]; 0.79 z-score in [4]; 1.15 z-score in test [5]; 0.678 z-score in test [6]. Besides, the binding signal is 0.614 z-score in test [7], 0.492 z-score in test [8] and 0.746 z-score in test [9].

On to GAGAAAGTCCC, for which the binding signal amounted to 1.97 z-score in [1]; 1.14 z-score in test [2]; 1.91 z-score in test [3]; 1.51 z-score in test [4]; 1.47 z-score in test [5]; 1.81 z-score in [6]. The figures for the binding signal in test [7], in test [8] and in test [9] were 1.7 z-score, 1.39 z-score and 1.69 z-score, respectively.

On to GGGAACGCCCT, for which the binding signal is 0.932 z-score in test [1]; -0.126 z-score in test [2]; 0.394 z-score in [3]; 0.492 z-score in test [4]; 0.418 z-score in test [5]; -0.197 z-score in test [6]. The binding signal in test [7] was found to be 0.214 z-score; in test [8], 0.154 z-score; in test [9] it was 0.403 z-score.

Turning to CAGATGTTCCT, the binding signal in test [1] was -0.208 z-score; in [2], -2.01 z-score; in test [3], -0.586 z-score; in test [4] it was -0.746 z-score; in test [5] it was -0.87 z-score; in test [6] it was -1.02 z-score. Also, the binding signal is -0.843 z-score in test [7], -1.15 z-score in test [8] and -0.842 z-score in test [9].

AGATTCTTCCT: the binding signal was -0.0679 z-score in test [1]; -0.78 z-score in test [2]; -0.546 z-score in test [3]; -0.559 z-score in test [4]; -0.896 z-score in [5]; -0.929 z-score in [6]. Also, the binding signal was -0.93 z-score in [7], -0.642 z-score in [8] and -0.588 z-score in test [9].

Regarding AAAGGACTCCT, the binding signal in [1] is -0.688 z-score; in test [2], -1.11 z-score; in test [3] it was -0.681 z-score; in test [4], -0.94 z-score; in [5] it was -0.976 z-score; in test [6], -1.07 z-score. Also, the binding signal in test [7] was -0.964 z-score; in test [8], -1.03 z-score; in test [9], -0.758 z-score.

Regarding AAAGTCATCCC, the binding signal in test [1] was -0.416 z-score; in test [2], -0.925 z-score; in [3], -0.412 z-score; in test [4], -1.01 z-score; in test [5], -0.716 z-score; in test [6] it was -0.587 z-score. The binding signal in [7] was -0.628 z-score; in test [8] it was -0.836 z-score; in test [9], -0.699 z-score.

Turning to AGGAAAGTCCC, the binding signal in test [1] was found to be 2.97 z-score; in test [2], 0.984 z-score; in test [3], 2.54 z-score; in test [4], 2.16 z-score; in test [5], 1.77 z-score; in test [6], 1.45 z-score. The figures for the binding signal in [7], in test [8] and in [9] were 1.93 z-score, 2.17 z-score and 2.89 z-score, respectively.

Take AGGAGCCTCCC: the binding signal in test [1] was -0.27 z-score; in test [2] it was -0.831 z-score; in test [3], -0.599 z-score; in test [4] it was -0.748 z-score; in test [5], -0.852 z-score; in test [6] it was -0.76 z-score. Moreover, the binding signal was -0.789 z-score in [7], -0.995 z-score in [8] and -0.719 z-score in [9].

GGGGTGATCCC: the binding signal in [1] is 0.248 z-score; in [2], 0.402 z-score; in [3] it was 1.59 z-score; in test [4] it was 0.62 z-score; in [5], 1.16 z-score; in test [6], 0.387 z-score. Further, the results for the binding signal in [7], in test [8] and in [9] were 0.685 z-score, 0.527 z-score and 0.91 z-score, respectively.

Regarding CAAGGATTCCC, the binding signal was 1.01 z-score in [1]; 0.585 z-score in test [2]; 0.314 z-score in test [3]; 0.704 z-score in [4]; 0.382 z-score in test [5]; 0.457 z-score in test [6]. The binding signal was 0.419 z-score in test [7], 0.93 z-score in test [8] and 0.576 z-score in test [9].

In the case of GGAATGATCCC, the binding signal was -0.0862 z-score in test [1]; -0.737 z-score in [2]; -0.387 z-score in test [3]; -0.382 z-score in [4]; -0.396 z-score in test [5]; -0.763 z-score in [6]. Also, the binding signal is -0.764 z-score in test [7], -0.432 z-score in test [8] and -0.264 z-score in test [9].

Consider AGAAAGTCCCC, for which the binding signal in [1] was found to be 1.93 z-score; in [2], 1.38 z-score; in [3], 2.13 z-score; in test [4], 1.84 z-score; in [5], 1.96 z-score; in test [6] it was 2.19 z-score. Moreover, the binding signal in test [7] amounted to 1.93 z-score; in test [8], 1.62 z-score; in test [9] it was 1.91 z-score.

CGAAGCGCCCC: the binding signal in test [1] is -0.596 z-score; in test [2] it was -0.188 z-score; in [3], -0.173 z-score; in [4], -0.171 z-score; in test [5] it was -0.0511 z-score; in [6], 0.0336 z-score. Also, the binding signal is 0.263 z-score in test [7], -0.144 z-score in test [8] and 0.0513 z-score in test [9].
